system: Chordin-like protein 2 (CHRDL2); assay: compounds binding chordin-like 2 – biochemical, small-molecule microarray, 635 nm fluorescence, primary screen (AID 1126); settings: fluorescence 635 nm, higher = more signal;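 note: printed compound slides probed with Chrdl2 protein at 4 µg/mL for 1 h at 4 C; score merges 667 nm emission intensity with signal to noise over three replicate slides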

SMILES | composite z-score
C=C(/C(=C/C[C@H](OC(C)=O)c1ccc(OCCO)cc1)c1cc(C(=O)OC)ccc1OC)C(C)C | 0.305
COCCCNC(=O)[C@@]1(Sc2ccc(C)cc2)CC(=O)N(Cc2ccccc2Cl)[C@@H]1c1ccc(CO)cc1 | 0.649
O=C(O)[C@H](Cc1ccccc1)n1cc(-c2ccccc2)nn1 | 0.238
CC(C)[Si](C#CCCCC#N)(Oc1ccccc1Br)C(C)C | 0.299
C=CC1c2cc(O)c(OC)cc2CCN1Cc1cccc(OC(F)(F)F)c1 (configuration not stated) | 0.44
O=C1OCCC=C[C@H]2OC34C=CCN(Cn5nnc6ccccc65)C(=O)[C@H]3N(CCO)C(=O)[C@@H]4C12 (some centres not stated) | -1.75
CC(C)[Si](C#C[Si](C(C)C)(C(C)C)C(C)C)(O[C@H](C)c1cn(Cc2ccccc2)nn1)C(C)C | 0.289

Source: PubChem BioAssay
